# TGFb inhibitor – qHTS for Inhibitors of TGF-b; Potency, µM (top dose mostly 46.1 µM), most hits filed as inhibitors; 1.2% of 410,000 active; HepG2 CAGA-GFP TGF-b/SMAD3 reporter, GFP fluorescence, 18 h; TGF-beta stimulated, 500 pg/mL final; AID 588855, 2011; also: nearly all actives have a fitted effect of over 65% in size
#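 Inhibition of TGF-beta-driven CAGA-GFP reporter expression in HEPG2 cells is measured by cellular GFP fluorescence after 18 h stimulation with 500 pg/mL recombinant TGF-beta in 1% FBS medium at 37 degrees C.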
# HepG2 tox-1 – qHTS for Inhibitors of TGF-b: Cytotox Counterscreen; Potency, µM (highest dose often 46.1 µM), usual class: cytotoxic; 0.76% of 410,000 active; AID 588856, 2011; HepG2 CAGA-GFP viability, ATP luminescence, 18 h
#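 HepG2 CAGA-GFP cells (1000/well, DMEM with 1% FBS) received compound, then TGF-beta at 500 pg/mL final, and were incubated 18 hours at 37 degrees C. Viability was read by CellTiter-Glo luminescence. Media-only wells were set as complete cell-killing and DMSO as no toxicity.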
# S2 tox – Viability Counterscreen for Primary qHTS for Inhibitors of ATXN expression | S2 cells (HEK-293 line with an ATXN2-luciferase reporter) viability, CellTiter-Fluor protease fluorescence, 24 h | Potency, µM (series often up to 56.7 µM), most hits filed as cytotoxic | 0.49% of 400,000 active; also: nearly all actives have a fitted effect of over 40% in size
# HT1080 IDH1KD tx – qHTS for induction of synthetic lethality in tumor cells producing 2HG: qHTS for the HT-1080-IDH1KD cell line | HT-1080 IDH1 knockdown viability, ATP luminescence, 48 h | 2% of 360,000 active | Potency, µM (titrated, usually from 46.1 µM), actives largely listed as cytotoxic
#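 In this qHTS, HT-1080 cells depleted of IDH1 are exposed for 48 h at 37 °C to compound titrations. Toxicity is scored from CellTiter-Glo luminescence, with DMSO as full viability and medium alone as none.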
# ATXN2 expr inh – Primary qHTS for Inhibitors of ATXN expression | HEK-293 ATXN2-luciferase reporter, luminescence, 24 h | Potency, µM (series often up to 57 µM), usual class: inhibitors | 0.72% of 360,000 active; also: nearly all actives have a fitted effect of over 55% in size
#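 qHTS (up to 57 uM final) was run with 24 h compound exposure of reporter cells at 37 °C. Each well was multiplexed: SteadyGlo luminescence measured ATXN2-luciferase expression after a fluorogenic Gly-Phe-AFC viability readout (25 uM final).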
# HT1080-NT tox – qHTS for induction of synthetic lethality in tumor cells producing 2HG: qHTS for the HT-1080-NT fibrosarcoma cell line | HT-1080-NT fibrosarcoma viability, CellTiter-Glo ATP luminescence, 48 h | Potency, µM (titrated, usually from 46.1 µM), hits mostly cytotoxic | 1.6% of 360,000 active;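 also: NT is the 2HG producing partner of a matched IDH1 knockdown line; nearly all actives have a fitted effect of over 55% in size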
#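 Read-out is CellTiter-Glo luminescence after 10 minutes at room temperature, following 48 hours' compound treatment of HT-1080-NT cells (750 cells/well, RPMI, 5% FBS, 37 degrees C).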
# TGFb CAGA inh – qHTS for Inhibitors of TGF-b: Confirmation of Cherry Picks | Potency, µM (doses to about 46.1 µM), actives largely listed as inhibitors | 63% of 1,600 active | shares compounds with TGFb inhibitor | HepG2 CAGA-GFP TGF-b reporter, GFP fluorescence, 18 h; cells stimulated with TGF-beta, 500 pg/mL | AID 720534, 2013; also: nearly all actives have a fitted effect of over 65% in size
# HepG2 tox-2 – qHTS for Inhibitors of TGF-b: Cytotox Counterscreen for Cherry Picks. shares compounds with TGFb inhibitor. HepG2 CAGA-GFP viability, ATP luminescence, 18 h; cells stimulated with TGF-beta, 500 pg/mL. Potency, µM (highest dose often 46.1 µM), actives largely listed as inhibitors. 27% of 1,600 active. AID 720535, 2013; also: nearly all actives have a fitted effect of over 70% in size
# TGFb CCL64 inh – qHTS for Inhibitors of TGF-b: CCL64 Cells Orthogonal Assay for Cherry Picks. AID 720536, 2013. Potency, µM (series often up to 46.1 µM), usual class: inhibitors. 41% of 1,600 active. shares compounds with TGFb inhibitor. CCL64 CAGA-GFP reporter, TGF-b stimulated, GFP fluorescence, 18 h; also: nearly all actives have a fitted effect of over 65% in size
# COP TGFb inh – qHTS for Inhibitors of TGF-b: Hit Validation in HepG2 Cells using COP promoter; 3% of 1,600 active; Potency, µM (series often up to 46.1 µM), most hits filed as inhibitors; AID 720537, 2013; HepG2 COP-GFP TGF-b reporter, GFP fluorescence, 18 h; cells stimulated by added recombinant TGF-beta; shares compounds with TGFb inhibitor; also: nearly all actives have a fitted effect of over 70% in size
# Numbers stand for hits; - = inactive; ? = inconclusive; . = no result given; ! = not confirmed by another sample. Compounds with a hit are over-represented: about 3.8% of the library has one in this group of screens. Calls follow the shape of the dose curve; as a rule, active = well fitted curve in the direction sought with a large enough effect; inconclusive = small, poorly fitted or top-dose-only effect, or another doubt; inactive = no such curve, though single readings can be large; an effect the other way counts as inactive or inconclusive.
SMILES,TGFb inhibitor,HepG2 tox-1,S2 tox,HT1080 IDH1KD tx,ATXN2 expr inh,HT1080-NT tox,TGFb CAGA inh,HepG2 tox-2,TGFb CCL64 inh,COP TGFb inh
N#C/C(=N\Nc1ccc(Cl)cc1)C(=O)c1ccsc1,?,-,?,?,?,?,8.2µM,7.31µM,20.6µM,-
CCN(C(=O)c1cc2c(C)nc3ccccc3c2o1)c1cc(Cl)ccc1OC,10µM,-,-,?,?,?,?,-,?,-
CC12CCC=CC1C(c1ccoc1)N(Cc1ccccc1)C2=O (stereo not given),?,-,.,.,.,.,.,.,.,.
CCOc1ccc(C(=O)N/N=C(/C)C2C(=O)c3ccccc3C2=O)cc1,-,-,?,-,-,-,.,.,.,.
COc1ccc(S(=O)(=O)Nc2ccc3oc(C)c(C(=O)O)c3c2)cc1,-,-,-,-,-,-,.,.,.,.
Cc1cc(C)cc(Oc2coc3cc(OC(=O)c4cccs4)ccc3c2=O)c1,?,-,-,-,-,-,?,-,-,-
O=S(=O)(Nc1cccc2cccnc12)c1ccccc1,7.08µM,-,?,23.1µM,8.91µM,25.9µM,23.1µM,?,11.6µM,-
O=C(O)c1ccc2c(ccc3nn(-c4ccc(/C=C/c5ccc(-n6nc7ccc8cc(C(=O)O)ccc8c7n6)cc5[S+](=O)([O-])[O-])c([S+](=O)([O-])[O-])c4)nc32)c1,-,-,.,.,.,.,.,.,.,.
Cc1ccc(S(=O)(=O)c2ccc([N+](=O)[O-])cn2)cc1,2.82µM,7.08µM,.,4.61µM,?,2.59µM,3.26µM,2.91µM,3.26µM,5.17µM
O=C1CCCN1CCCNc1nc(NCc2cccs2)nc2ccsc12,10µM,-,?,-,-,?,6.5µM,?,?,-
Cc1cccc(N2CCN(C(=O)c3c(C)nn(Cc4ccccc4Cl)c3C)CC2)c1C,20µM,-,-,?,-,?,10µM,?,?,-
COC(=O)c1ccccc1NC(=O)c1noc2c1CSc1ccccc1-2,-,-,.,.,.,.,.,.,.,.
Cc1cc(C)nc(/N=C(\N)Nc2ccccc2-c2ccccc2)n1,10µM,-,-,?,?,?,?,?,?,-
CSc1nc2ccccc2cc1/C=C(\C#N)c1ccc(Cl)c(Cl)c1,-,-,-,-,-,-,.,.,.,.
Cc1cc(C)c(CN2CCN(C(=O)Cn3cnc4c(OCc5ccccc5)ncnc43)CC2)c(C)c1,13µM,-,?,?,-,?,3.7µM,?,?,-
Cc1nc2n(c(=O)c1CCN1CCC(c3noc4cc(F)ccc34)CC1)CCC[C@@H]2O,-,-,.,.,.,.,.,.,.,.
O=C(c1ccc(Cl)cc1)C(CN1CCCCC1)c1ccccc1 (stereo not given),5.6µM,5.6µM,.,2.6µM,?,5.8µM,13µM,18µM,2.3µM,?
CCOC(=O)N1CCN(C(=O)COc2cccc3c2CCN(Cc2cccc(C)c2)C3=O)CC1,?,-,-,-,-,-,?,-,?,-
CN(Cc1ccccc1)S(=O)(=O)c1ccc(NC(=S)NC(=O)C2CCCCC2)cc1,13µM,-,-,-,-,-,33µM,?,-,-
CN(CCc1ccccc1)C(=O)c1cccc(NC(=O)Cc2cccc([N+](=O)[O-])c2)c1,7.1µM,-,?,-,-,-,?,-,-,-
CC(C)NC(=O)c1ccc(C=O)cc1,.,.,-,.,-,.,.,.,.,.
O=S(=O)(c1cc(F)ccc1F)N1CCN(c2ncnc3ccccc23)CC1,13µM,-,-,?,.,?,8.2µM,-,-,-
COc1ccc(CNC(=O)c2cccc(-c3ccc(C)c4ccccc34)n2)cc1,20µM,-,-,?,-,?,?,?,?,-
CCC(C)C(C(=O)OCC[N+](C)(CC)CC)c1ccccc1 (stereo not given),.,.,-,.,.,.,.,.,.,.
O=C(CCn1cccc1)NCc1ccccc1,?,-,-,-,-,-,.,.,.,.
SMILES,TGFb inhibitor,HepG2 tox-1,S2 tox,HT1080 IDH1KD tx,ATXN2 expr inh,HT1080-NT tox,TGFb CAGA inh,HepG2 tox-2,TGFb CCL64 inh,COP TGFb inh
COc1ccc(Nc2nccc(-c3cccc(N)c3)n2)cc1,10µM,-,?,?,-,?,8.2µM,5.8µM,8.2µM,-
O=[N+]([O-])c1ccc(S(=O)(=O)c2ccccc2)nc1,2.51µM,14.1µM,.,5.8µM,.,5.8µM,4.11µM,5.8µM,3.26µM,8.2µM
O=C(NCc1ccccn1)c1cnn(-c2nccc(-c3ccccc3F)n2)c1C1CC1,.,.,-,.,.,.,.,.,.,.
COc1ccccc1C1CN(Cc2cnn(C)c2C)Cc2ccccc2O1 (stereo not given),.,.,-,.,.,.,.,.,.,.
COCCNC(=O)CCCn1c(SCC(=O)Nc2cccc(C)c2)nc2c(sc3ccccc32)c1=O,-,-,.,.,.,.,.,.,.,.
CN1CCN(Cc2nc3ccccc3c(=O)n2Cc2nc(-c3ccccc3F)cs2)CC1,-,-,-,-,-,-,.,.,.,.
c1ccc(-c2csc3ncnc(NCC4COc5ccccc5O4)c23)cc1 (stereo not given),3.55µM,-,?,-,?,-,2.59µM,?,14.6µM,-
COc1ccc(-c2[nH]ncc2CN2CCC(O)(c3ccc(Cl)cc3)CC2)cc1,6.3µM,-,-,?,-,?,?,?,9.2µM,-
Cc1ccc(NC(=O)CCn2c(=O)c3cccn3c3ccccc32)c(Cl)c1,?,-,.,.,.,.,.,.,.,.
O=C(N/N=C/c1cccc([N+](=O)[O-])c1)c1c[nH]c2ccccc12,-,-,-,-,-,-,.,.,.,.

# Assay outcomes: PubChem BioAssay, National Center for Advancing Translational Sciences (NCATS)
